Data: PubChem BioAssay AID1159580 (chemical genetic matrix, 2015)
Where “and” joins values, the source holds several entries; their conditions need not be identical. Equal values may be shown once. Hit rate of the full screen: of about 5,500 compounds, about 2,000 (36%) were called active. About 18% were inconclusive and are not listed. No stated cut-off is given here; in the data, active means normalized growth mostly below about 0.91 (no sharp cut-off); inconclusive means no clear call, values can overlap the other calls; inactive means mostly above about 0.92. The list shows a part of the results.

Experiment: chemical genetic growth profiling, strain panel (AID 1159580);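 further: tested at 20 µM; growth read once vehicle control cultures reached saturation at 30 °C; 1 = growth at the plate median or of vehicle wells; lower values mean less growth of the strain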
Settings: growth OD
[1] = S. cerevisiae deletion strains, locus YAL013W, strain DEP1, hits give low values
[2] = S. cerevisiae deletion strains, locus YBR229C, strain ROT2, hits give low values
[3] = S. cerevisiae deletion strains, locus YDL101C, strain DUN1, hits give low values
[4] = S. cerevisiae deletion strains, locus YDL134C, strain PPH21, hits give low values
[5] = S. cerevisiae deletion strains, locus YDR150W, strain NUM1, hits give low values
[6] = S. cerevisiae deletion strains, locus YEL061C, strain CIN8, hits give low values
[7] = S. cerevisiae deletion strains, locus YGR078C, strain PAC10, hits give low values
[8] = S. cerevisiae deletion strains, locus YGR229C, strain SMI1, hits give low values
[9] = S. cerevisiae deletion strains, locus YHR030C, strain SLT2, hits give low values
[10] = S. cerevisiae deletion strains, locus YJR043C, strain POL32, hits give low values
[11] = S. cerevisiae deletion strains, locus YJR075W, strain HOC1, hits give low values
[12] = S. cerevisiae deletion strains, locus YLR039C, strain RIC1, hits give low values
[13] = S. cerevisiae deletion strains, locus YLR262C, strain YPT6, hits give low values
[14] = S. cerevisiae deletion strains, locus YMR263W, strain SAP30, hits give low values
[15] = S. cerevisiae deletion strains, locus YMR307W, strain GAS1, hits give low values
[16] = S. cerevisiae deletion strains, locus YNL128W, strain TEP1, hits give low values
[17] = S. cerevisiae deletion strains, locus YNL153C, strain GIM3, hits give low values
[18] = S. cerevisiae deletion strains, locus YNL322C, strain KRE1, hits give low values
[19] = S. cerevisiae deletion strains, locus YOL006C, strain TOP1, hits give low values
[20] = S. cerevisiae deletion strains, locus YPL055C, strain LGE1, hits give low values
[21] = S. cerevisiae deletion strains, locus YPL241C, strain CIN2, hits give low values
[22] = S. cerevisiae deletion strains, locus YAL040C, strain CLN3, hits give low values
[23] = S. cerevisiae deletion strains, locus YCL061C, strain MRC1 (second series), hits give low values
[24] = S. cerevisiae deletion strains, locus YDR363W, strain ESC2, hits give low values
[25] = S. cerevisiae deletion strains, locus YER002W, strain NOP16, hits give low values
[26] = S. cerevisiae deletion strains, locus YNL175C, strain NOP13, hits give low values
[27] = S. cerevisiae deletion strains, locus YNL197C, strain WHI3, hits give low values
[28] = S. cerevisiae deletion strains, locus YNL224C, strain SQS1, hits give low values
[29] = S. cerevisiae deletion strains, locus YOR083W, strain WHI5 (second series), hits give low values

Measured: normalized growth

Cc1ccc(O)c(C(CCN(C(C)C)C(C)C)c2ccccc2)c1 (stereo not given)
inactive: [1] 1.01 | S. cerevisiae deletion strains, locus YBR021W, strain FUR4, hits give low values 1 | [2] 1.01 | S. cerevisiae deletion strains, locus YCL029C, strain bik1, hits give low values 0.998 | S. cerevisiae deletion strains, locus YDL035C, strain GPR1, hits give low values 1.01 | S. cerevisiae deletion strains, locus YDL074C, strain BRE1, hits give low values 1.03 | [3] 1.01 | [4] 1.02 | S. cerevisiae deletion strains, locus YDL185W, strain tfp1, hits give low values 0.989 | S. cerevisiae deletion strains, locus YDL192W, strain arf1, hits give low values 1 | S. cerevisiae deletion strains, locus YDR101C, strain arx1, hits give low values 0.988 | [5] 1.01 | S. cerevisiae deletion strains, locus YDR162C, strain NBP2, hits give low values 1 | S. cerevisiae deletion strains, locus YDR318W, strain mcm21, hits give low values 0.991 | S. cerevisiae deletion strains, locus YDR388W, hits give low values 0.983 | S. cerevisiae deletion strains, locus YDR502C, strain sam2, hits give low values 0.996 | [6] 1.01 | S. cerevisiae deletion strains, locus YER110C, hits give low values 0.995 | S. cerevisiae deletion strains, locus YER155C, strain BEM2, hits give low values 1.01 | S. cerevisiae deletion strains, locus YER167W, strain BCK2, hits give low values 0.994 | S. cerevisiae deletion strains, locus YGL078C, strain dbp3, hits give low values 0.996 | S. cerevisiae deletion strains, locus YGL086W, strain mad1, hits give low values 0.995 | S. cerevisiae deletion strains, locus YGL248W, strain PDE1, hits give low values 1 | [7] 1.01 | S. cerevisiae deletion strains, locus YGR135W, strain pre9, hits give low values 0.985 | [8] 0.995 | S. cerevisiae deletion strains, locus YGR252W, strain gcn5, hits give low values 1 | [9] 1.01 and 1.03 | S. cerevisiae deletion strains, locus YHR079C, strain IRE1 (second series), hits give low values 0.988 | S. cerevisiae deletion strains, locus YHR079C, strain IRE1, hits give low values 0.981 | S. cerevisiae deletion strains, locus YHR094C, strain hxt1, hits give low values 0.987 | S. cerevisiae deletion strains, locus YHR129C, strain ARP1, hits give low values 1.02 | S. cerevisiae deletion strains, locus YHR200W, strain rpn10, hits give low values 0.982 | S. cerevisiae deletion strains, locus YIL066C, strain RNR3, hits give low values 1.02 | S. cerevisiae deletion strains, locus YIL073C, strain SPO22, hits give low values 0.967 | S. cerevisiae deletion strains, locus YIL125W, strain kgd1, hits give low values 0.985 | S. cerevisiae deletion strains, locus YIR030C, strain dcg1, hits give low values 0.993 | S. cerevisiae deletion strains, locus YJL095W, strain BCK1, hits give low values 1.01 | S. cerevisiae deletion strains, locus YJL134W, strain LCB3, hits give low values 1 | S. cerevisiae deletion strains, locus YJL168C, strain set2, hits give low values 0.99 | S. cerevisiae deletion strains, locus YJL187C, strain SWE1 (second series), hits give low values 1.01 | [10] 1 | S. cerevisiae deletion strains, locus YJR066W, strain TOR1, hits give low values 0.958 | [11] 1 | S. cerevisiae deletion strains, locus YKL009W, strain mrt4, hits give low values 1 | S. cerevisiae deletion strains, locus YKL068W, hits give low values 0.986 | S. cerevisiae deletion strains, locus YKL085W, strain MDH1 (second series), hits give low values 0.99 | S. cerevisiae deletion strains, locus YKL085W, strain MDH1, hits give low values 0.99 | S. cerevisiae deletion strains, locus YKL190W, strain CNB1, hits give low values 1.01 | S. cerevisiae deletion strains, locus YKR001C, strain vps1, hits give low values 0.999 | [12] 1.06 | S. cerevisiae deletion strains, locus YLR058C, strain SHM2, hits give low values 1.01 | S. cerevisiae deletion strains, locus YLR102C, strain apc9, hits give low values 0.992 | S. cerevisiae deletion strains, locus YLR113W, strain HOG1, hits give low values 1.03 | [13] 1.05 | S. cerevisiae deletion strains, locus YLR268W, strain sec22, hits give low values 0.984 | S. cerevisiae deletion strains, locus YLR330W, strain CHS5, hits give low values 1.01 | S. cerevisiae deletion strains, locus YLR342W, strain FKS1 (second series), hits give low values 1.01 | S. cerevisiae deletion strains, locus YLR371W, strain rom2, hits give low values 0.972 | S. cerevisiae deletion strains, locus YLR418C, strain cdc73, hits give low values 0.982 | S. cerevisiae deletion strains, locus YML016C, strain PPZ1, hits give low values 1.02 | S. cerevisiae deletion strains, locus YML032C, strain rad52, hits give low values 0.986 | S. cerevisiae deletion strains, locus YML124C, strain tub3, hits give low values 0.991 | S. cerevisiae deletion strains, locus YMR078C, strain ctf18, hits give low values 0.978 | S. cerevisiae deletion strains, locus YMR223W, strain ubp8, hits give low values 0.996 | [14] 1.01 | [15] 0.993 | S. cerevisiae deletion strains, locus YNL067W, strain RPL9B, hits give low values 1.01 | [16] 1 | [17] 1.01 | S. cerevisiae deletion strains, locus YNL183C, strain NPR1, hits give low values 0.961 | S. cerevisiae deletion strains, locus YNL233W, strain BNI4, hits give low values 1.01 | S. cerevisiae deletion strains, locus YNL250W, strain rad50, hits give low values 0.981 | S. cerevisiae deletion strains, locus YNL271C, strain bni1, hits give low values 0.997 | S. cerevisiae deletion strains, locus YNL298W, strain CLA4, hits give low values 0.974 | S. cerevisiae deletion strains, locus YNL307C, strain MCK1, hits give low values 0.996 | [18] 1 | S. cerevisiae deletion strains, locus YNR052C, strain pop2, hits give low values 0.988 | [19] 1.05 | S. cerevisiae deletion strains, locus YOL012C, strain htz1 0.768 | S. cerevisiae deletion strains, locus YOL147C, strain pex11, hits give low values 0.986 | S. cerevisiae deletion strains, locus YOR061W, strain CKA2, hits give low values 1.02 | S. cerevisiae deletion strains, locus YOR069W, strain VPS5, hits give low values 1.01 | S. cerevisiae deletion strains, locus YOR136W, strain idh2, hits give low values 0.983 | S. cerevisiae deletion strains, locus YOR144C, strain elg1, hits give low values 0.981 | S. cerevisiae deletion strains, locus YOR184W, strain ser1, hits give low values 1 | S. cerevisiae deletion strains, locus YOR231W, strain MKK1, hits give low values 1 | S. cerevisiae deletion strains, locus YOR316C, strain cot1, hits give low values 0.985 | [20] 1.01 | [21] 1.01 | S. cerevisiae deletion strains, locus YPL256C, strain CLN2, hits give low values 0.992 | S. cerevisiae deletion strains, locus YPR119W, strain clb2, hits give low values 0.98 | S. cerevisiae deletion strains, locus YPR141C, strain kar3, hits give low values 0.985 | S. cerevisiae deletion strains, locus YPR163C, strain tif3, hits give low values 0.977 | S. cerevisiae deletion strains, locus YPR167C, strain met16, hits give low values 0.988 | S. cerevisiae deletion strains, strain wtn01, hits give low values 0.988 | S. cerevisiae strains, strain wild type, hits give low values 1

COc1ccc(/C=C2/C(=O)N(c3cccc(Cl)c3)N=C2C)cc1
inactive: [1] 0.983 | [2] 0.963 | [3] 1 | [4] 0.991 | [5] 1 | [6] 0.964 | [7] 0.962 | [10] 1.03 | [11] 0.934 | S. cerevisiae deletion strains, locus YLR058C, strain SHM2 (second series), hits give low values 0.963 | [14] 0.989 | [17] 0.999 | S. cerevisiae deletion strains, locus YNL298W, strain CLA4 (second series), hits give low values 0.839 | [18] 0.973 | [19] 0.849 | [20] 0.961 | [21] 0.897
active: [9] 0.53 | S. cerevisiae deletion strains, locus YHR087W, strain rtc3, hits give low values 0.866 | S. cerevisiae deletion strains, locus YJL187C, strain SWE1, hits give low values 0.921 | [12] 0.62 | S. cerevisiae deletion strains, locus YLR085C, strain ARP6, hits give low values 0.744 | [13] 0.699 | S. cerevisiae deletion strains, locus YML094W, strain GIM5, hits give low values 0.865 | S. cerevisiae deletion strains, locus YMR219W, strain ESC1, hits give low values 0.938 | S. cerevisiae deletion strains, locus YNR030W, strain Alg12, hits give low values 0.88 | S. cerevisiae deletion strains, locus YPR135W, strain CTF4, hits give low values 0.599

Cn1c(=O)c2c(nc(/C=C/c3cccc(Cl)c3)n2C)n(C)c1=O
inactive: [22] 0.996 | [23] 0.981 | [24] 1.05 | [25] 1.01 | [8] 0.996 | [16] 0.993 | [17] 0.946 | [26] 0.969 | [27] 0.954 | [28] 0.995 | [18] 1.02 | [29] 0.964 | [20] 1.03 | [21] 0.995

Cn1cc(C(=O)OCC2CCN(CCNS(C)(=O)=O)CC2)c2ccccc21
inactive: [22] 1 | [23] 1.01 | [5] 1.01 | [24] 1 | [25] 1.01 | [15] 1 | [16] 1.03 | [17] 1.04 | [26] 1.05 | [27] 1.06 | [28] 1.05 | [29] 1.03
